# Results as given in PubChem BioAssay AID1117361 (Southern Research Institute, 2015).
# The campaign covered roughly 3,600 compounds. About 900 (25%) were called active. These entries were drawn from the full list. Potency and affinity values are given separately. Values without a mark were called inactive. The rule behind the calls is not given here.
# Molecular target: Protein Tat (Human immunodeficiency virus type 1 group M subtype B (isolate HXB2)) (UniProt P04608)
# Assay: HIV-1 Tat–TAR interaction blockers – biochemical, fluorescence polarization, FAM-labeled TAR RNA, counter-screen for Vif-APOBEC3G degradation inhibitor project, dose response (AID 1117361)
# Settings: Tat-TAR RNA binding; series mostly up to 100 µM; inhibition: at the top concentration
Structure (SMILES),inhibition,outcome
COc1ccccc1-c1nnc(SCC(=O)NCc2c(C)c(Cl)cc(C(C)C)c2O)o1,13.5%,
O=C(Cn1c(=O)[nH]c2ccccc2c1=O)N1CCN(c2cccc(Cl)c2)CC1,12.4%,
N#CC(C(=O)NCc1ccco1)c1nc2ccccc2nc1N1CCOCC1 (centres undefined),26.6%,
Cc1ccnc(-n2c(CCN3C(=O)c4ccccc4C3=O)nc3ccccc3c2=O)c1,1.35%,
CC(C)C(NC(N)=O)C(=O)NC1CCCCC1 (centres undefined),,inactive
O=C(O)c1cccc(CSc2nnc(COc3ccccc3)o2)c1,,inactive
COc1cc2c(cc1OC)C(=O)C(Br)CC2 (centres undefined),,inactive
COc1cc(NC(=O)NCCN2CCN(c3ccc(Cl)cc3)CC2)ccc1C,1.35%,
COc1cc(CCC(=O)Nc2cccc(C(F)(F)F)c2)cc(OC)c1OC,,inactive
Cc1ccc(NS(=O)(=O)c2ccc(OCC(=O)Nc3cccc([N+](=O)[O-])c3)c(C)c2)cc1,17.6%,
CCNC(=S)Nc1ccc(N(c2ccccc2)C(C)C)cc1,,inactive
O=C(Cn1cnc2c(nnn2Cc2ccc(Cl)cc2)c1=O)NCc1ccco1,8.87%,
CCOC(=O)c1cc2c(n(-c3ccccc3)c1=O)CC(C)(C)CC2=O,4.34%,
CC1Cc2ccccc2N1C(=O)C1CCN(S(=O)(=O)Cc2ccccc2)CC1 (centres undefined),1.36%,
CC1Cc2ccccc2N1Cc1nc2cc(C(F)(F)F)ccc2c(=O)[nH]1 (centres undefined),12.8%,
CCOc1cccc(C(=O)Nc2ccccc2OC(F)F)c1,4.34%,
CCC1(CC)C(=O)NC(=O)NC1=NCCc1ccc(O)cc1,,inactive
Cc1noc(C)c1S(=O)(=O)Nc1ccc2c(c1)C(=O)N([C@@H](C)CO)C[C@H](C)[C@@H](CN(C)Cc1ccc(C(F)(F)F)cc1)OCCCC[C@H](C)O2,0.33%,
COc1cccc(-c2nc(-c3cccs3)no2)c1,2.47%,
CCCCCOc1ccc(C2C(C(C)=O)=C(C)Nc3ncnn32)cc1OC (centres undefined),0.68%,
N#Cc1ccccc1NC(=O)CNc1ccc(Cl)c(C(F)(F)F)c1,19.8%,
Cc1ccc(NC(=O)CCCCCC2NC(=O)NC2C)cc1 (centres undefined),4.05%,
CC1CC(C)CN(C(=O)CSCC(=O)O)C1 (centres undefined),,inactive

Structure (SMILES),inhibition,outcome
CC(C)C(c1nnnn1C1CCCCC1)N1CCN(c2ncccn2)CC1 (centres undefined),,inactive
O=C(CSc1c(Cl)cccc1Cl)N1CCC(c2nc3ccccc3s2)CC1,2.7%,
CCN1CCC(=NNC(=O)CC23CC4CC(CC(C4)C2)C3)CC1,21.8%,
CCCCCCNS(=O)(=O)c1ccccc1Br,,inactive
CCCC1(C(=O)O)NC(c2ccc(OC)cc2O)C2C(=O)N(c3ccc(OC)cc3)C(=O)C21 (centres undefined),6.08%,
Cc1cccc2sc(NNC(=O)c3ccc(S(=O)(=O)N4CC(C)CC(C)C4)cc3)nc12 (centres undefined),14%,
Cc1cc(NC(=O)CC(CN(C)S(=O)(=O)c2ccccc2)c2ccccc2)no1 (centres undefined),6.08%,
COc1cccc(-c2nnc(SCC(=O)N3CCOCC3)o2)c1,1.36%,
Cc1occc1-c1nnc(SCC(=O)N(C)C)o1,5.46%,
COc1ccc(N(C(=O)c2ccccc2OC)C2C=CS(=O)(=O)C2)c(OC)c1 (centres undefined),6.08%,
COc1ccc(S(=O)(=O)N(CC(=O)O)c2ccccn2)cc1,3.41%,
O=[N+]([O-])c1ccccc1NC(=S)N/N=C/c1ccc(O)c(O)c1,7.42%,
Cn1ccnc1Sc1ccc(/C=N/NC(=O)c2ccccc2O)cc1[N+](=O)[O-],,inactive
Cc1cc(NC(=O)Cn2cnc3c(nnn3-c3cccc(F)c3)c2=O)no1,,inactive
C/C(=N\OCC(=O)NC12CC3CC(CC(C3)C1)C2)c1cc2ccccc2o1,,inactive
CC1CCC(NC(=O)CCS(=O)(=O)c2ccc3c(c2)CCN3C(=O)C2CC2)CC1 (centres undefined),4.12%,
CN1CCN(NC(=O)c2ccc(S(=O)(=O)N3CC4(C)CC3CC(C)(C)C4)cc2)CC1 (centres undefined),,inactive
COc1cc(NC(=O)CCn2c(=O)[nH]c3ccsc3c2=O)cc(OC)c1,6.14%,
O=C(O)CCCCC1SCC2NC(=O)NC21 (centres undefined),,inactive
CCCN(CCC)CCCNC(=O)c1cn(CCOC)c(=O)c2c1c1ccccc1n2C,4.73%,
Cc1cc(NC(=O)C2CCCC2)n(-c2nc3ccccc3[nH]2)n1,19%,
O=C1CCCCC1Oc1ccc2ccc(=O)oc2c1 (centres undefined),0.33%,
Cc1cc(-c2[nH]nc3c2C(c2cccc(O)c2)C(C#N)=C(N)O3)c(C)s1 (centres undefined),14.3%,

Structure (SMILES),inhibition,outcome
CSc1ccc(C2C(C#N)=C(N)Oc3c2ccc(=O)c2c(C)oc(C)c32)cc1 (centres undefined),6.82%,
N=C(N)c1ccc(N=Nc2c(O)ccc3c2[nH]c2ccccc23)cc1,,inactive
CCOC(=O)c1cc2ccc(OC)c(OC)c2c(=O)s1,8.11%,
CCOC(=O)CSc1nc(CC)nc2ccccc12,,inactive
CC(c1nnnn1C1CCCCC1)N(Cc1ccccc1)Cc1cccnc1 (centres undefined),,inactive
Cc1cccc(C(=O)Nc2nnc(Cc3c[nH]c4ccccc34)s2)c1,,inactive
CCNS(=O)(=O)c1ccc(-c2ccc(-n3cnnn3)cc2)cc1,,inactive
CC(=O)c1ccc(S(=O)(=O)Nc2cccc(-c3ccc(N4CCOCC4)nn3)c2)cc1,,inactive
CCC(C)n1c(-c2cccc(S(=O)(=O)N3CCOCC3)c2)n[nH]c1=S (centres undefined),,inactive
O=C(Oc1cccnc1)c1ccc(Cl)cc1,4.77%,
Cc1ccc(S(=O)(=O)N2CCCC2C(=O)N(C)Cc2cccs2)cc1 (centres undefined),2.03%,
Cc1cc(O)c(C(C)C)cc1NC1=NS(=O)(=O)c2ccccc21,6.82%,
CCCCS(=O)CC(O)COCC (centres undefined),,inactive
Cc1cc(Cl)c(S(=O)(=O)NCC2CCCO2)cc1OCC(=O)NC1CCCCC1 (centres undefined),,inactive
CC(C)(C)c1ccccc1OCCOCCSc1ncccn1,5.46%,
O=C(CCCc1ccccc1)N1CCN(c2ccc([N+](=O)[O-])cc2)CC1,6.82%,
CC(C)OC(=O)/C(=C\C=C\c1ccccc1)NC(=O)c1ccccc1,3.38%,
O=C(CCc1ccc(S(=O)(=O)N2CCOCC2)cc1)OCc1nc2ccccc2s1,,inactive
O=C1c2ccccc2C(Nc2ccc(F)c(Cl)c2)N1c1ccccn1 (centres undefined),12.2%,
CCn1c(SCC(=O)n2c(C)c(C)c3ccccc32)nnc1-c1ccco1,19.8%,
NC(=O)c1ccccc1NC(=O)/C=C/c1ccc(Cl)cc1,,inactive
CCCCC(=O)Nc1ccc(NC(=O)c2ccc3c(c2)OCO3)cc1OC,1.35%,
CCn1c(-c2csc(-c3ccc(Cl)cc3)n2)n[nH]c1=S,0.68%,
